Results filed as inconclusive are left out. The source made the active and inactive calls. Unless noted, calls come from the whole dose curve; as a rule, active = well fitted curve in the direction sought with a large enough effect in the repeat runs; inconclusive = weak or mixed curves; inactive = no such curve, though single readings can be large; an effect the other way counts as inactive or inconclusive.
What was measured:
[1] = qHTS assay to identify aromatase inhibitors - cell viability counter screen (AID 743084);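 note: cells stimulated with testosterone during compound exposure; nearly all actives have a fitted effect of over 55% in size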
[2] = molecular target: Aryl hydrocarbon receptor (Homo sapiens) (UniProt P35869); test: qHTS assay to identify small molecule that activate the aryl hydrocarbon receptor (AhR) signaling pathway (AID 743085); note: nearly all actives have a fitted effect of over 15% in size; note: potency is the fitted concentration of half-maximal effect;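 for activation: HG2L7.5c1 human HepG2 liver cells with stably integrated DRE-driven firefly reporter; series mostly up to about 70 µM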
Summary of the method: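 Steps: seed HepG2-AhR-luc cells; allow 5 h at 37C; pin-transfer test compound or vehicle; incubate 24 h at 37C; add viability dye (30 min, 37C) and read fluorescence; add luciferase substrate (30 min, RT) and read luminescence.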

[3] = qHTS assay to identify small molecule that activate the aryl hydrocarbon receptor (AhR) signaling pathway - cell viability counter screen (AID 743086);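 note: HepG2 liver cells carrying the AhR DRE luciferase reporter; series mostly up to about 70 µM; nearly all actives have a fitted effect of over 45% in size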
Summary of the method: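 HepG2-AhR-luc (HG2L7.5c1) cells, 4000/well, were preincubated 5 h at 37C, exposed to compound in qHTS format for 24 hr at 37C, then given CellTiter-Fluor for 30 min; viability was read as fluorescence in the reporter wells.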

[4] = molecular target: Peroxisome proliferator-activated receptor gamma (Homo sapiens) (UniProt P37231); test: qHTS assay to identify small molecule agonists of the peroxisome proliferator-activated receptor gamma (PPARg) signaling pathway (AID 743094; active = well fitted activation curve with a large enough effect in the signal ratio in the repeat runs, not every such curve was filed as active; the % refers to the signal ratio; note: potency is the fitted concentration of half-maximal effect)
Summary of the method: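 Following 5 h plating at 37C, PPARg-bla HEK293H cells receive compound or DMSO for 17 h; fluorescence intensity is recorded after LiveBLAzer B/G loading for 1 h at room temperature.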

[5] = molecular target: Peroxisome proliferator-activated receptor gamma (Homo sapiens) (UniProt P37231); test: qHTS assay to identify small molecule antagonists of the peroxisome proliferator-activated receptor gamma (PPARg) signaling pathway (AID 743191; calls by dose curve; note: series mostly up to about 63 µM; nearly all actives have a fitted effect of over 30% in size)
Summary of the method: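 GeneBLAzer PPARg UAS-bla HEK293H cells carrying a UAS-driven beta-lactamase reporter were plated at 3000 cells/well, preincubated 5 h at 37C, then given compound for 17 h at 37C; LiveBLAzer B/G FRET substrate was read after 1 h at room temperature.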

[6] = qHTS assay to identify small molecule antagonists of the peroxisome proliferator-activated receptor gamma (PPARg) signaling pathway - cell viability counter screen (AID 743194); note: nearly all actives have a fitted effect of over 55% in size
Summary of the method: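 PPARg-UAS-bla HEK293H cells were plated, rested 5 h at 37 C, then treated with compounds plus rosiglitazone (50 nM final) for 17 h at 37 C; viability was then read by CellTiter-Glo luminescence after 30 min at room temperature.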

[7] = qHTS assay for small molecule agonists of the antioxidant response element (ARE) signaling pathway (AID 743202; active = well fitted activation curve with a large enough effect in the signal ratio in the repeat runs, not every such curve was filed as active; the % refers to the signal ratio)
Summary of the method: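 Compounds delivered in DMSO to ARE-bla HepG2 cells (2,000 cells/well, pre-incubated 5 h) and left 16 h at 37 C. LiveBLAzer B/G FRET substrate then added for 2 h at RT before fluorescence reading.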

[8] = qHTS assay for small molecule agonists of the antioxidant response element (ARE) signaling pathway - cell viability counter screen (AID 743203; calls by dose curve; note: nearly all actives have a fitted effect of over 55% in size)
Summary of the method: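 Compounds in DMSO were pinned onto ARE-bla HepG2 cells plated 5 hrs earlier at 2,000 cells/well. Sixteen hours later at 37C/5% CO2, CellTiter-Glo was added and luminescence measured after 30 min at room temperature.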

[9] = qHTS assay for small molecule activators of the heat shock response signaling pathway - cell viability counter screen (AID 743209); note: nearly all actives have a fitted effect of over 50% in size
Summary of the method: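 Counter screen for cytotoxicity in HeLa HSE-bla reporter cells. Treatment was 5 h at 37 C; viability was detected by luminescent ATP assay (CellTiter-Glo) in the same wells as the beta-lactamase read.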

[10] = qHTS assay for small molecule activators of the heat shock response signaling pathway (AID 743210; active = well fitted activation curve with a large enough effect in the signal ratio in the repeat runs, with a control signal flat, not every such curve was filed as active; the % refers to the signal ratio;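 note: HeLa cells with beta-lactamase reporter driven by heat shock elements; series mostly up to about 63 µM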)
Summary of the method: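 Reporter gene assay: HeLa cells stably bearing an HSE-bla construct, compound treatment 5 h at 37 C, LiveBLAzer substrate 2.5 h at RT, fluorescence intensity.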

Measured: Potency

Sequence of Peroxisome proliferator-activated receptor gamma (Homo sapiens) (P37231 whole entry, looked up): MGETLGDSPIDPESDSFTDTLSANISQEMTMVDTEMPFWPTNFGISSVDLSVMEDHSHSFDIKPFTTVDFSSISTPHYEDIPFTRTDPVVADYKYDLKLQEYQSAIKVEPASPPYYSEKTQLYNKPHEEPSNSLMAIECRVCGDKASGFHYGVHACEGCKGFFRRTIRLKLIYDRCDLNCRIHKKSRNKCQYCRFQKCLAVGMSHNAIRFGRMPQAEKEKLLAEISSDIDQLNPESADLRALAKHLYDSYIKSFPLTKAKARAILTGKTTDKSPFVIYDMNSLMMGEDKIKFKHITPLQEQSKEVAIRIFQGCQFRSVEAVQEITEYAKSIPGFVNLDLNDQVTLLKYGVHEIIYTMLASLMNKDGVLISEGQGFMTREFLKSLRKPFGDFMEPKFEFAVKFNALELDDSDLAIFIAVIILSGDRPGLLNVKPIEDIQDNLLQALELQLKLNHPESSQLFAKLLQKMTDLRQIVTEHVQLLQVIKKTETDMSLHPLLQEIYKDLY
Sequence of Aryl hydrocarbon receptor (Homo sapiens) (P35869 whole entry, looked up): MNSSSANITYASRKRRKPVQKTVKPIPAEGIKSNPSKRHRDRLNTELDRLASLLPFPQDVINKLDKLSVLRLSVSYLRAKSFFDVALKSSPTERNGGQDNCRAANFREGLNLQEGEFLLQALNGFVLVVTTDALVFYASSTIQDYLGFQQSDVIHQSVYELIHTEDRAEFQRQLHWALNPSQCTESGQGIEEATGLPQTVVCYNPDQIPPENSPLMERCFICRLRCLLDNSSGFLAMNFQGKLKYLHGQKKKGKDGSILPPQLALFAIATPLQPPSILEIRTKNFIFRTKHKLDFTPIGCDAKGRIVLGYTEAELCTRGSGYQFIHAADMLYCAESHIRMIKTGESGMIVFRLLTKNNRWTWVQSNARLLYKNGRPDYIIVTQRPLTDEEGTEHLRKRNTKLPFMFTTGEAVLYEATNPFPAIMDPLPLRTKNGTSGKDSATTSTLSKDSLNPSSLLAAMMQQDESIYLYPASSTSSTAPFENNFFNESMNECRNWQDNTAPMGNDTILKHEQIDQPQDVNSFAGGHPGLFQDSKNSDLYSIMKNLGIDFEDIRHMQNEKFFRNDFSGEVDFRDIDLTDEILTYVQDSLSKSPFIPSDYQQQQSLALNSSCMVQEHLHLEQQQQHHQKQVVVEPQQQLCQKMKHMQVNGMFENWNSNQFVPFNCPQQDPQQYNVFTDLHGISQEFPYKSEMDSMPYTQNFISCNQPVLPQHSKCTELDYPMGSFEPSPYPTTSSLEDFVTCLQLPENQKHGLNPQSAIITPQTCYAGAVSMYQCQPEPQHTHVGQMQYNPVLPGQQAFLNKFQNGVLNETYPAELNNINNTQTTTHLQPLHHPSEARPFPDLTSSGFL

CCC(=O)O[C@]1(C(=O)SCF)[C@H](C)C[C@H]2[C@@H]3C[C@H](F)C4=CC(=O)C=C[C@]4(C)[C@@]3(F)[C@@H](O)C[C@@]21C
not listed: [10]
inactive: all other assays above

CCCNC(C)(C)COC(=O)c1ccccc1
active: [4] 338 nM
inactive: all other assays above

ICCc1ccccc1
inactive: all assays above

COc1ccccc1OCC(O)COC(N)=O (configuration not stated)
not listed: [10]
inactive: all other assays above

Cc1ccc([N+](=O)[O-])cc1Cl
inactive: all assays above

CC1(C)C(=O)N(Cl)C(=O)N1Br
not listed: [7]
inactive: all other assays above

CCCCCCCCOC(=O)CCCCCCCCC(=O)OCCCCCCCC
not listed: [7]
inactive: all other assays above

Oc1ccccc1C=NCc1ccccc1
not listed: [10]
inactive: all other assays above

CN(C)CCOc1ccccc1Cc1ccccc1
inactive: all assays above

CCc1nnc(NS(=O)(=O)c2ccc(N)cc2)s1
inactive: all assays above

CCN[C@H]1CN(CCCOC)S(=O)(=O)c2sc(S(N)(=O)=O)cc21
inactive: all assays above

CCCN(CCC)C(=O)C(CCC(=O)O)NC(=O)c1ccccc1 (configuration not stated)
inactive: all assays above

CCN(CC)CC1CCCCN1CC(=O)N1c2ccccc2C(=O)Nc2cccnc21 (configuration not stated)
not listed: [10]
inactive: all other assays above

CC(C)(CO)[C@@H](O)C(=O)NCCC(=O)O
not listed: [7]
inactive: all other assays above

CC(C)O
not listed: [7] | [9] | [10]
inactive: all other assays above

CCCNC(C)C(=O)Nc1c(C)csc1C(=O)OC (configuration not stated)
not listed: [10]
inactive: all other assays above

O=C1CCCCCCCCCCC(=O)OCCO1
not listed: [7]
inactive: all other assays above

CCOC(=O)NCCC[Si](OCC)(OCC)OCC
inactive: all assays above

C[C@@H]1CN(c2c(F)c(F)c3c(=O)c(C(=O)O)cn(C4CC4)c3c2F)C[C@H](C)N1
not listed: [7]
inactive: all other assays above

CC(C)C(=O)OC/C=C/c1ccccc1
not listed: [7]
inactive: all other assays above

Cc1nnc(SCC2=C(C(=O)O)N3C(=O)[C@@H](NC(=O)Cn4cnnn4)[C@H]3SC2)s1
not listed: [7] | [10]
inactive: all other assays above

CCOC(=O)C1CC(=O)C(=C(O)C2CC2)C(=O)C1 (configuration not stated)
inactive: all assays above

CCC(=O)Nc1ccc(O)cc1
inactive: all assays above

NC/C=C/C(=O)O
inactive: all assays above

COc1nc(C)nc(NC(=O)NS(=O)(=O)c2ccccc2OCCCl)n1
inactive: all assays above

COc1cc(Cl)ccc1Cl
not listed: [7]
inactive: all other assays above

CC(C)(C)c1cccc(O)c1
not listed: [10]
inactive: all other assays above

CC(C)OC(C)C
not listed: [7] | [10]
inactive: all other assays above

Cc1cc2nc(N)sc2cc1C
active: [2] 6170 nM
inactive: all other assays above

C=C(C)C(=O)OCCOP(=O)(O)O
not listed: [10]
inactive: all other assays above

Cc1ccc([N+](=O)[O-])c(N)c1
inactive: all assays above

O=S(=O)(O)C(F)(F)F
not listed: [7]
inactive: all other assays above

Cc1ncc(CO)c(CN)c1O
not listed: [7]
inactive: all other assays above

O=C1N(c2ccccc2)c2ccccc2C1(Cc1ccncc1)Cc1ccncc1
not listed: [7] | [10]
inactive: all other assays above

COC(C)CCO (configuration not stated)
inactive: all assays above

Cc1c(-c2ccccc2)oc2c(C(=O)OCCN3CCCCC3)cccc2c1=O
not listed: [10]
inactive: all other assays above

CCOc1ccc(NC(N)=O)cc1
inactive: all assays above

CO[C@@]1(NC(=O)CSCC#N)C(=O)N2C(C(=O)O)=C(CSc3nnnn3C)CS[C@@H]21
inactive: all assays above

CC(C)CCCCCCc1ccc(OCCOCCO)cc1
not listed: [5]
inactive: all other assays above

FC(F)(F)C(F)(F)C(F)(F)C(F)(F)C(F)(F)C(F)(F)C(F)(F)C(F)(F)Br
not listed: [5]
inactive: all other assays above

CC(C)S
not listed: [7]
inactive: all other assays above

Cc1c(C(=O)NCCO)[n+](=O)c2ccccc2n1[O-]
not listed: [7]
inactive: all other assays above

CCCCc1ccc2nc(NC(=O)OC)[nH]c2c1
active: [2] 1010 nM
not listed: [5] | [7] | [10]
inactive: all other assays above

CCOC(=O)C(Br)c1ccccc1 (configuration not stated)
not listed: [5] | [7] | [10]
inactive: all other assays above

CC(C)C1=CC2=CC[C@@H]3[C@](C)(CCC[C@@]3(C)C(=O)O)[C@H]2CC1
not listed: [5] | [7] | [10]
inactive: all other assays above

CCNCCO
not listed: [5] | [10]
inactive: all other assays above

CN(C)Cc1ccccc1
not listed: [5]
inactive: all other assays above

Oc1ccccc1F
not listed: [5]
inactive: all other assays above

CN1C(=O)CC(c2ccccc2)C1=O (configuration not stated)
not listed: [5]
inactive: all other assays above

CCCCCCC
not listed: [5] | [10]
inactive: all other assays above

CC(=O)OC(C)OC(C)=O
not listed: [5]
inactive: all other assays above

CCCCCCCCCC#N
not listed: [5] | [7] | [10]
inactive: all other assays above

CCN(CC)C(=O)N(CC)CC
not listed: [6] | [7]
inactive: all other assays above

C=Cc1ccccc1
not listed: [5]
inactive: all other assays above
